# Source: PubChem BioAssay AID488856 (Sanford-Burnham Center for Chemical Genomics, 2010)
# Screen size: about 1,400 compounds; about 50 (4%) were called active. Not all results are given here. Unmarked numbers belong to inactive results.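 Rule for the calls: active = mean inhibition across replicates above about 26% (limit read from the data); inactive = the rest.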
# Biological target: Caspase-3 (Homo sapiens) (UniProt P42574)
# Assay: CASP3 blockers, validation, counterassay for UBE2N polyubiquitination inhibitor project, biochemical, one-dose (AID 488856);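 note: plate controls were DMSO with caspase-3 for no effect and DMSO wells lacking enzyme for full effect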
# Conditions: Recombinant caspase-3, Caspase-Glo 3/7 luminescence, 60 min; at 20 µM; hits give high values
# Sequence of Caspase-3 (Homo sapiens) (P42574 whole entry, looked up): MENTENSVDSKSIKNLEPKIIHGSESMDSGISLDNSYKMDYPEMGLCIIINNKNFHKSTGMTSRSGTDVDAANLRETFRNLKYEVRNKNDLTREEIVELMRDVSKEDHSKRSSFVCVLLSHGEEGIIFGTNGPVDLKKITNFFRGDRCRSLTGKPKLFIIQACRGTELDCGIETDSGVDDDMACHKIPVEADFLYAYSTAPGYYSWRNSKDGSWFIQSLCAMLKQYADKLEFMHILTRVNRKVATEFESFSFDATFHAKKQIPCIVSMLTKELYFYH
row,SMILES,inhibition
1,CCN1CCN(CCNC(=O)c2ccc(/C=C3/Sc4ccccc4N(Cc4cccc(C)c4)C3=O)cc2)CC1,2.4%
2,C#CCOCCOCCOCCNc1nc(N2CCN(C(=O)CCCCCCCCCCNC(=O)[C@H]([C@@H](C)CC)n3cc(CCCCN=C(N)N)nn3)CC2)nc(N2CCN(C(=O)CCCCCCCCCCNC(=O)[C@H](CO)n3cc(CCCSC)nn3)CC2)n1,-0.7%
3,CC1CN(C(=O)CCC(=O)NCCCN2CCC(Cc3ccccc3)CC2)c2cc(Cl)ccc2O1 (stereo not given),0.6%
4,O=c1c2c(nc3n1CCCCC3)sc1c(O)cccc12,77.2% (active)
5,CC(=O)Nc1ccc(NC(=O)c2sc3nc4c(c(-c5ccc(C)cc5)c3c2N)CCC4)cc1,4.6%
6,COc1ccnc2c1c(=O)n(Cc1cccc(F)c1)c(=O)n2C,-0.3%
7,CCN(CC)CCNC(=O)c1ccc(NC(=O)c2cc(-c3ccncc3)nc3ccccc23)cc1,-3.4%
8,Cc1ccc(N(C(=O)c2snc(C(N)=O)c2N)C(C(=O)NCC2CCCO2)c2c[nH]c3ccccc23)cc1 (stereo not given),0.8%
9,CN1CCN(CCCNC(=O)c2ccc(/C=C3\Oc4ccccc4N(Cc4ccc(Cl)cc4)C3=O)cc2)CC1,-0.4%
10,CC1(C)Cc2ccccc2-c2[nH]c(=S)[nH]c(=O)c21,2.3%
11,COC(=O)c1cc(-c2cccs2)nc2ccccc12,-2.9%
12,S=c1nc2ccccc2c2nc(-c3cccnc3)[nH]n12,16%
13,CCCCN(CCCC)CCC(O)c1cc2c(Cl)cc(Cl)cc2c2cc(C(F)(F)F)ccc12 (stereo not given),3.4%
14,Cc1cc(C)c(NC(=O)C[N+](C)(C)CC(O)COc2cccc3ccccc23)c(C)c1 (stereo not given),-2.3%
15,CCN(CC)CCC(c1cc(OC)c(OC)c(OC)c1)c1c(OC)cc(OC)c2c(-c3ccccc3)cc(=O)oc12 (stereo not given),-2%
16,Cc1nc(N2CCN(c3ccccn3)CC2)c2c(C)c(C(=O)Nc3ccc(F)cc3)sc2n1,-2.6%
17,CCN(CC(=O)NCc1cccs1)C(=O)c1cccc(S(=O)(=O)Nc2ccccc2OC)c1,-1.4%
18,NC[C@H](Cc1ccccc1)NCCc1cc(C(F)(F)F)cc(C(F)(F)F)c1,-2.6%
19,Cc1ccc(NC(=O)c2cnc(SCC(=O)NCC3CCCO3)n(C)c2=O)cc1 (stereo not given),96.8% (active)
20,COc1ccc(-c2nnc3ccc(SCc4ccccc4)nn23)cc1,-6.5%
21,c1ccc2c(CCN3CCNC[C@H]3Cc3cccc4ccccc34)cccc2c1,5%
22,CN(C)CCCN(C(=O)c1ccc(S(=O)(=O)N2CCCCCC2)cc1)c1nc2ccc(Br)cc2s1,0.1%
23,CN(C)CCCN(C(=O)c1ccc(S(=O)(=O)N2CCCCCC2)cc1)c1nc2cc3c(cc2s1)OCCO3,1.4%

row,SMILES,inhibition
1,Cc1ccc(C(C(=O)NCC2CCCO2)N(C(=O)c2snc(C(N)=O)c2N)c2ccc(C(C)C)cc2)o1 (stereo not given),-0.8%
2,CCOc1ccc2nc(N(CCCN(C)C)C(=O)c3ccc(C(=O)c4ccccc4)cc3)sc2c1,3.4%
3,CSCCC(NC(=O)c1ccc(Cl)cc1Cl)C(=O)NNC(=O)c1csc(N2CCOCC2)n1 (stereo not given),1.1%
4,O=S(=O)(c1ccc(NC(=S)NN=C(C2CC2)C2CC2)cc1)N1CCOCC1,3.2%
5,O=C(COC(=O)Cn1cnc2ccccc2c1=O)NCc1ccccc1Cl,-0.6%
6,Cc1ccc(-c2noc(CCC(=O)Nc3ccccc3N3CCN(C)CC3)n2)cc1,-3.5%
7,CC[C@@H](C)[C@@H]1CN([C@@H](C)CN2CCC[C@H]2CN2C(N)=NC[C@H]2C(C)C)C(=N)N1CCc1ccc(Cl)c(Cl)c1,2.5%
8,O=c1cc(CO)oc(C(Nc2cccc([N+](=O)[O-])c2)c2ccccn2)c1O (stereo not given),1.9%
9,COc1ccc2sc(-c3ccccc3OC)c(-c3ccc(OCCN4CCCC4)cc3)c2c1,-2.6%
10,Cc1cccc(-c2nc3ccc(C(=O)NCCN4CCN(C)CC4)cc3nc2-c2cccc(C)c2)c1,-4%
11,O=C(CCCCCN1C(=O)c2cccc3cccc(c23)C1=O)NCc1ccco1,-1.7%
12,CN(C(=O)CN(CCO)CC(=O)N(C)C(C)(C)Cc1ccccc1)C(C)(C)Cc1ccccc1,-0.1%
13,COc1ccc(C(CNC(=O)c2cccc(NS(=O)(=O)c3ccc(C)c(F)c3)c2)N2CCCC2)cc1 (stereo not given),0.9%
14,C#CCOCCOCCOCCNc1nc(N2CCN(C(=O)C([C@@H](C)CC)n3cc(C(N)COC(=O)C(F)(F)F)nn3)CC2)nc(N2CCN(C(=O)[C@H](CCCCN)n3cc(C(N)CC(C)C)nn3)CC2)n1 (stereo not given in full),-1%
15,CN1CCC(CN)(N2CCN(c3ccccc3)CC2)CC1,-2.2%
16,N#Cc1c(-c2ccc(Cl)cc2)c2c([nH]c1=S)CCCC2,-1.9%
17,C#CCOCCOCCOCCNc1nc(N2CCN(C(=O)[C@H](CCCCN)n3cc([C@@H](N)C(C)CC)nn3)CC2)nc(N2CCN(C(=O)[C@H](Cc3ccc(O)cc3)n3cc([C@@H](N)C(C)CC)nn3)CC2)n1 (stereo not given in full),-3.4%
18,O=C(CCCCCn1c(=O)[nH]c2ccccc2c1=O)NCCc1c[nH]c2ccccc12,-2%
19,CCC(C(=O)NC1CCCC1)N(C(=O)c1snc(C(N)=O)c1N)c1ccc2c(c1)OCCO2 (stereo not given),1.4%
20,C#CCOCCOCCOCCNc1nc(N2CCN(C(=O)CCCCCCCCCCNC(=O)Cn3cc(CCCCCN)nn3)CC2)nc(N2CCN(C(=O)CCCCCCCCCCNC(=O)[C@H](CO)n3cc(CCCSC)nn3)CC2)n1,3%
21,c1ccc(C[C@H]2CNCCN2CCC23CC4CC(CC(C4)C2)C3)cc1,-0.9%
22,CC(=O)NC(=S)NNC(=O)c1ccc(Br)cc1,6.4%
23,O=c1cc(CO)oc(C(Nc2cccc(C(F)(F)F)c2)c2ccccn2)c1O (stereo not given),-1.4%

row,SMILES,inhibition
1,Cc1cccc(OCC(O)CN2CCN(CCN3C(=O)c4cccc5cccc(c45)C3=O)CC2)c1C (stereo not given),2.6%
2,COc1cccc(N(C(=O)c2snc(C(N)=O)c2N)C(C(=O)NCC2CCCO2)c2c[nH]c3ccccc23)c1 (stereo not given),-8.9%
3,Cc1c(CN2CCC(CO)(CCOc3ccccc3)CC2)[nH]c2ccc(Cl)cc12,-3.8%
4,CCOC(=O)C1=C(c2ccccc2)O/C(=C(/C(=O)OC)C(F)(F)F)S1,1.4%
5,CCOC(=O)c1ccc(NC(=O)c2nc[nH]c2C(=O)NCc2ccccc2)cc1,1.9%
6,CN(C)c1ccnc2sc3c(=O)n(Cc4ccccc4)cnc3c12,-2.2%
7,COc1ccccc1-c1sc2ccccc2c1-c1ccc(C(C)=O)cc1,12.1%
8,Cc1ccc(C(=O)N/C(=C/c2ccc(-c3cccc([N+](=O)[O-])c3)o2)C(=O)NCCCN(C)C)cc1,-0.7%
9,COc1ccccc1NC(=O)CSc1nnc(-c2ccoc2C)n1CCc1ccccc1,-0.3%
10,CCOCCCNC(=O)c1cn(CC(C)C)c(=O)c2c1c1ccccc1n2C,-2.3%
11,CCCOc1ccc(Cl)cc1Nc1nc(NCCO)nc(N2CCCC2)n1,6.6%
12,NC(N)=Nc1nc(-c2ccccc2)c2cc(Cl)ccc2n1,-2.7%
13,CCOC(=O)N1CCN(C(=O)Cc2ccc(-n3c(=S)[nH]c4ccccc4c3=O)cc2)CC1,-0.5%
14,CCN1C(=NCc2ccc(OC)cc2)N[C@@H](CCc2ccccc2)[C@H](C(=O)NCc2ccc(OC)cc2)[C@H]1C,-3.2%
15,COc1ccc(C(CNC(=O)c2ccc(S(=O)(=O)Nc3ccccc3F)cc2)N(C)C)cc1 (stereo not given),2.2%
16,NC(N)=N/N=C/c1ccc(OCc2ccc(Cl)cc2Cl)cc1,-1.8%
17,CCCCN(C)CCCNC(=O)c1cc(-c2cccs2)nc2ccccc12,-3.7%
18,COc1ccc(/C=N\NC(=O)c2sc(N)nc2C)cc1OC,23%
19,COc1cccc2sc3cc(NCC[C@@H]4CCCN4C)ccc3c(=O)c12,63.1% (active)
20,NC(=O)NC(CC(=O)NNC(=O)c1ccccn1)c1ccc(Cl)cc1 (stereo not given),-0.9%
21,CC(C)n1cnc2c(Nc3cccc(Cl)c3)nc(N(CCO)CCCO)nc21,-1.5%
22,COc1ccc(N(C(=O)c2snc(C(N)=O)c2N)C(C(=O)NC2CCCC2)c2ccco2)cc1OC (stereo not given),-0.3%
23,C#CCOCCOCCOCCNc1nc(N2CCN(C(=O)C(Cc3ccc(O)cc3)n3cc(C(N)CC(C)C)nn3)CC2)nc(N2CCN(C(=O)C(Cc3ccc(O)cc3)n3cc(C(N)C(C)CC)nn3)CC2)n1 (stereo not given),0.7%

row,SMILES,inhibition
1,CC1CC(C)(C)n2c(O)c(N=NC(N)=S)c3cccc1c32 (stereo not given),-2.8%
2,C#CCOCCOCCOCCNc1nc(N2CCN(C(=O)C([C@@H](C)O)n3cc([C@@H](N)CCCCN)nn3)CC2)nc(N2CCN(C(=O)[C@H](CCCCN)n3cc(CN)nn3)CC2)n1 (stereo not given in full),1.6%
3,Cc1ncc(CO)c(/C=N/NC(=O)c2cccc(S(=O)(=O)N3CCCC3)c2)c1O,-0.5%
4,OCCNc1nc(Nc2ccc(Cl)c(Cl)c2)nc2ccccc12,-0.1%
5,COc1ccc2sc(-c3ccc(S(C)(=O)=O)cc3)c(C#Cc3cncn3C)c2c1,0.2%
6,CCOC(=O)c1cccc(NS(=O)(=O)c2c(C(=O)N3CCCCCC3)c(C)n(C)c2C)c1,-2.7%
7,Cc1cccc(-n2cnc(C(=O)NNC(=S)Nc3ccccc3)c2)n1,0%
8,COc1ccc(-n2nnnc2-c2nc3ccccc3s2)cc1,85.5% (active)
9,COc1ccc(-c2sc3ccccc3c2-c2ccc(OCCN3CCOCC3)cc2)cc1,0.1%
10,C=C1c2c(Cl)ccc(O)c2C(O)=C2C(=O)[C@]3(O)C(O)=C(C(N)=O)C(=O)[C@@H](N(C)C)[C@@H]3[C@@H](O)C12 (stereo not given in full),1.1%
11,CCCC[C@@H]1CN=C(N)N1CCc1cc(C(F)(F)F)cc(C(F)(F)F)c1,0.9%
12,CCOc1ccc(N(C(=O)c2snc(C(N)=O)c2N)C(C(=O)NCC2CCCO2)c2c[nH]c3ccccc23)cc1 (stereo not given),-4.2%
13,Cc1ccc(NC2=C(Cl)C(=O)OC2OC(=O)c2ccccc2C)cc1 (stereo not given),0.6%
14,C[C@@H](CN1CCC[C@H]1CN1C(N)=NC[C@@H]1Cc1ccccc1)N1C[C@@H](Cc2ccccc2)N(CCCC2CCCC2)C1=N,1.4%
15,Cn1c(C(=O)NCCCN2CCN(c3cccc(Cl)c3)CC2)cc2c(=O)n(C)c3ccccc3c21,1.8%
16,CCOC(=O)[C@@H]1[C@H]2COc3cc(OC)ccc3[C@H]2N2C(=O)N(c3ccc(F)cc3)C(=O)[C@]12C,3.4%
17,COc1cccc(Cn2cnc3c([N+](=O)[O-])c(C)c(C)cc32)c1,-0.7%
18,CCCCCCCCCCOC(=O)Cn1c(COc2cccc(OC)c2)[n+](C)c2ccccc21,3.3%
19,CN(C)CC(O)COc1ccc(C(C)(C)c2ccc(OCC(O)CN(C)C)cc2)cc1 (stereo not given),3.6%
20,C#CCOCCOCCOCCNc1nc(N2CCN(C(=O)CCCCCCCCCCNC(=O)[C@H](CCCCN)n3cc(C)nn3)CC2)nc(N2CCN(C(=O)CCCCCCCCCCNC(=O)[C@H](CO)n3cc(CCCSC)nn3)CC2)n1,-3.2%
21,Cc1ccccc1C(=O)OC1OC(=O)C(Cl)=C1Nc1ccccc1 (stereo not given),-0.3%
